miR-21 reporter – qHTS Assay for Modulators of miRNAs and/orActivators of miR-21. 340,000 tested, under 10 active. Potency, µM (top dose mostly 38.3 µM), inactives show top-dose activity change, positive = activation, hits mostly activators. HeLa miR-21 FLuc reporter, luciferase, 48 h;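 further: % of control where 0% means no effect; miR-21 action dims this reporter so a rising signal means less miR-21 action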
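HeLa cells stably expressing CMV-driven firefly luciferase with a downstream miR-21 binding sequence, endogenously expressing miR-21, were treated with titrations (up to about 40uM final) for 48 hours at 37 degree Celsius. Luciferase luminescence was read after lysis.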
uPA generation – qHTS for Inhibitors of Cell Surface uPA Generation | cell surface uPA generation assay, qHTS | Potency, µM (top dose mostly 38.3 µM), without a hit: top-dose activity change, negative = inhibition, hits mostly inhibitors | 0.31% of 330,000 active | AID 540303, 2011; active means well fitted inhibition curve with a large enough effect; inconclusive means small, poorly fitted or top-dose-only effect; inactive means no such curve, though single readings can be large or run the other way; tested in mouse RAW 264.7 cells; further: potency means the concentration at half of the fitted maximal effect; on the % scale 0 is the no-effect control and ±100 the full control effect; nearly all actives have a fitted effect of over 55% in size
TDP1 inh – qHTS Assay for Inhibitors of Tyrosyl-DNA Phosphodiesterase (TDP1); Tyrosyl-DNA phosphodiesterase 1 (Homo sapiens), Q9NUW8; recombinant TDP1, AlphaScreen DNA substrate cleavage; Potency, µM (highest dose often 130 µM), without a hit: top-dose activity change, negative = inhibition, hits mostly inhibitors; 0.28% of 350,000 active; further: potency means the concentration at half of the fitted maximal effect; on the % scale 0 is the no-effect control and ±100 the full control effect; nearly all actives have a fitted effect of over 40% in size
Target sequence (Q9NUW8 whole entry, looked up): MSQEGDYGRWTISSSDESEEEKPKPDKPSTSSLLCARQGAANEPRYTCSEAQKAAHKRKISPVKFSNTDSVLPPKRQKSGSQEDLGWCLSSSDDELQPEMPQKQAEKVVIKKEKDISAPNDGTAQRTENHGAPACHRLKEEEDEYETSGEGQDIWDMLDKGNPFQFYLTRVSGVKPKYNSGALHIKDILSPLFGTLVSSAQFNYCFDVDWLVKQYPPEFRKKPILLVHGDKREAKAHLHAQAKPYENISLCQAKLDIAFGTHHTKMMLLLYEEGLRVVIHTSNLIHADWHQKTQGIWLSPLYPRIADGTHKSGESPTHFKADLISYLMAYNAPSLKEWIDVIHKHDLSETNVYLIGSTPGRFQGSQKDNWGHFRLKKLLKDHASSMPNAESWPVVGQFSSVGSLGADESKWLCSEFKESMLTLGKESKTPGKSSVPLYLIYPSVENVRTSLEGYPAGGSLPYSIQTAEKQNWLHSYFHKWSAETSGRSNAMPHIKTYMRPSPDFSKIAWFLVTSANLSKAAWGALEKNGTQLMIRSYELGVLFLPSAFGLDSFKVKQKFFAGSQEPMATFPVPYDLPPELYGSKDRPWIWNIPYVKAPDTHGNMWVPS
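Recombinant human Tdp1 (E. coli-expressed, 1 nM final) preincubated with compounds 15 min at room temperature, then 5'-biotin/3'-phosphotyrosine-FITC DNA substrate (15 nM final) added for 5 min. AlphaScreen beads (10 ug/ml final) added 10 min; cleavage lowers signal.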
DT40 TDP1 CPT – qHTS for Inhibitors of human tyrosyl-DNA phosphodiesterase 1 (TDP1): qHTS in cells in presence of CPT; Potency, µM (top dose mostly 46.2 µM), for inactives: top-dose activity change, negative = growth inhibition, usual class: inhibitors; AID 686979, 2013; chicken DT40 Tdp1-/-;hTDP1 cells + 20 nM CPT, ATP luminescence, 48 h; 12% of 420,000 active; further: potency means the concentration at half of the fitted maximal effect; on the % scale 0 is the no-effect control and ±100 the full control effect; nearly all actives have a fitted effect of over 55% in size
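Cell growth measured by CellTiter-Glo luminescence after a minimum 48 h, 37 C compound exposure with 20 nM CPT in Tdp1-knockout DT40 cells stably expressing hTDP1, seeded 400/well; qHTS titration format.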
TDP1 cell noCPT – qHTS for Inhibitors of human tyrosyl-DNA phosphodiesterase 1 (TDP1): qHTS in cells in absence of CPT. DT40 Tdp1-/- hTDP1 cells, no CPT, ATP luminescence, 48 h. Potency, µM (doses to about 46.2 µM), for the others: at the highest dose activity change, negative = growth inhibition, actives largely listed as inhibitors. 15% of 420,000 active. AID 686978, 2013; further: potency means the concentration at half of the fitted maximal effect; on the % scale 0 is the no-effect control and ±100 the full control effect; nearly all actives have a fitted effect of over 55% in size
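Compound effects on proliferation are scored in DT40 Tdp1-/-;hTDP1 cells in the absence of CPT. ATP levels (CellTiter-Glo luminescence) are recorded after a ≥48 hr, 37 °C incubation.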
An asterisk follows results filed as active; ? = inconclusive; . = no result shown; [ ] = another dose, or the depositor's remark. In the library only some 16% were active in any assay of this set; here they are far more common. Unless noted, the call rests on the fitted dose curve; in most records, active means well fitted curve in the direction sought with a large enough effect; inconclusive means small, poorly fitted or top-dose-only effect, or another doubt; inactive means no such curve, though single readings can be large; an effect the other way counts as inactive or inconclusive.

SMILES	miR-21 reporter	uPA generation	TDP1 inh	DT40 TDP1 CPT	TDP1 cell noCPT
CCOc1ccc(C(=O)NC(=S)Nc2ccccc2N2CCC(C)CC2)cc1[N+](=O)[O-]	-2%	7%	9%	?	16µM*
Cc1n[nH]c(C)c1Cc1c(F)cccc1Cl	-5%	9%	-1%	?	?
CCN(Cc1ccccc1)C(=O)c1cc(-c2ccc(OC)c(OC)c2)nc2ccccc12	-6%	-13%	5%	?	?
O=c1cc(Nc2ccc3c(c2)OCCO3)[nH]c(=O)n1-c1ccc(Cl)cc1	17%	-7%	0%	23µM*	18µM*
CN1c2ccccc2C(=O)/C(=C\Nc2ccc(F)cc2)S1(=O)=O	0%	-3%	7%	-15%	-8%
CC(C)(C)Nc1c2ccccc2nc2ccccc12	11%	-10%	.	21µM*	18µM*
Cc1ccc(COC(=O)c2nn(-c3ccccc3)nc2N)cc1	-2%	-1%	.	17%	10%
COC(=O)c1nnn(-c2nc(N3CCOCC3)nc(N3CCOCC3)n2)c1C	-1%	-2%	2%	?	?
Cc1nn(-c2ccccc2)c2c1C(c1ccccc1)C(C#N)=C(N)O2 (stereo unspecified)	-2%	7%	3%	?	?
Cc1c(C(=O)OC2CCCC2)[nH]c2c1C(=O)CC(c1ccc(C(C)(C)C)cc1)C2 (stereo unspecified)	-14%	.	0%	18µM*	?
CCOC(=O)C1=C(C)N(Cc2ccccc2)C(=O)NC1c1ccccc1OS(=O)(=O)c1ccccc1[N+](=O)[O-] (stereo unspecified)	.	-1%	.	10µM*	9.2µM*
COc1cc2c(cc1OC)C(C)N(C(=O)CCc1c[nH]c3ccccc13)CC2 (stereo unspecified)	11%	-10%	.	?	?
CC1=C(C(=O)Nc2ccccc2C(F)(F)F)C(c2sccc2C)NC(=S)N1 (stereo unspecified)	14%	-18%	7%	6.5µM*	16µM*
CC(=O)Nc1nc(C)c(-c2csc(Nc3cccc(C(C)=O)c3)n2)s1	14%	11µM*	.	3.3µM*	5.2µM*
CCN1CCN(c2cc(N3CCc4ccccc4C3)c(F)cc2[N+](=O)[O-])CC1	13%	-7%	11%	16µM*	10µM*
Cc1ccc2c(c1)c1c(n2CC(O)Cn2nc(C)c(Br)c2C)C(=O)CCC1 (stereo unspecified)	-6%	10%	-14%	21µM*	21µM*
O=C(Cn1cncn1)NCC1Cc2cc(-c3ccsc3)cc(Cl)c2O1 (stereo unspecified)	.	.	.	5%[9.04 µM]	-15%
CCN(c1ccccc1)S(=O)(=O)c1ccc(Cl)c(NC(=O)COC(=O)c2ccc(Cl)c(N)c2)c1	7%	-1%	3%	8%	?
COc1ccc(CN2CCN(Cc3ccc(Br)cc3)CC2)c(OC)c1OC	13%	3%	.	?	16µM*
OCc1ccccc1SSc1ccccc1CO	.	-6%	.	2.3µM*	3.3µM*
COc1cc(/C=c2\sc3n(c2=O)C(c2ccccc2)C(c2ccccc2)=NN=3)ccc1O (stereo unspecified)	3%	3%	9%	?	15µM*
CCOc1ccc(CNCc2c(C(=O)O)n(Cc3ccc(C)cc3)c3cc(C)ccc23)cc1	?	.	3%	?	?
Cc1cc(C)c2cc(C)c3nnc(SCC(=O)NCc4ccc5c(c4)OCO5)n3c2c1	3%	.	4%	?	?
O=C(Nc1nc2nccc(-c3ccccc3)n2n1)c1ccc(F)cc1	-6%	3%	3%	-5%	-2%
O=c1c2ccccc2sn1-c1ccc(F)cc1	.	?	-2%	3.3µM*	3.7µM*
SMILES	miR-21 reporter	uPA generation	TDP1 inh	DT40 TDP1 CPT	TDP1 cell noCPT
COC(=O)C(NC(C)=O)(Nc1nc2c(C)cc(C)cc2s1)C(F)(F)F (stereo unspecified)	20%	-11%	0%	?	16µM*
O=C(c1ccccc1)c1ccc(N2CCOCC2)c(NC(=O)c2ccco2)c1	10%	-4%	5%	?	21µM*
CCOc1ccc(OCC)c(NC(=O)CCc2nc3cccnc3n2Cc2cccs2)c1	3%	.	6%	?	16µM*
O=C(CSc1cn(CCNC(=O)c2cccc(C(F)(F)F)c2)c2ccccc12)Nc1ccc2c(c1)OCCO2	?	.	6%	23µM*	?
C=C1CCN(C(CC(C)C)C(=O)Nc2ccc(OC)cc2)S(=O)(=O)c2ccccc21 (stereo unspecified)	.	.	6%	.	.
Cc1ccc(-c2nc(SC(C)C(=O)c3c(N)n(C)c(=O)n(C)c3=O)n[nH]2)cc1 (stereo unspecified)	.	0%	4%	?	23µM*
CC(=O)c1cccc(NC(=O)N2C3CCCC2CC(NC(=O)C2CC2)C3)c1 (stereo unspecified)	0%	4%	7%	6%	3%
O=C(C1CCN(S(=O)(=O)c2cccc3nonc23)CC1)N1CCCCC1	0%	2%	1%	-1%	-9%
COc1ccc2cc3c(N)c(C(=O)N4CCCC4)sc3nc2c1	-59%	-11%	4%	?	21µM*
Cc1ccc(NC(=O)CN2C(=O)C3C4C=CC(C4)C3C2=O)cc1 (stereo unspecified)	-18%	4%	5%	7%	-8%
CCOc1ccc(NC2c3ccccc3C(=O)N2Cc2ccco2)cc1 (stereo unspecified)	-1%	-16%	3%	16µM*	12µM*
CCCCOC(=O)C[N+](C)(C)CCOC1CC2CCC1(C)C2(C)C (stereo unspecified)	?	1%	3%	2.1µM*	1.8µM*
Cc1onc(-c2ccccc2)c1C(=O)Nc1ncc([N+](=O)[O-])s1	?	-6%	.	23µM*	21µM*
O=c1c2cc(NC(=S)NC3CC3)ccc2nc2n1CCCCC2	-10%	0%	5%	22%	-3%
COc1ccccc1NS(=O)(=O)c1cccc(C(=O)NNC(=O)C(NC(N)=O)C(C)C)c1 (stereo unspecified)	0%	4%	3%	5%	18%
Cc1cccc(N2CCN(S(=O)(=O)c3csc(C(N)=O)c3)CC2)c1C	25%	.	3%	12µM*	21µM*
CNC[C@H](CC1CCCCC1)NC[C@H](CO)NCCc1cccc(C(F)(F)F)c1	?	7.9µM*	.	7.3µM*	5.8µM*
COc1ccc(NC(=O)c2sc3nc4c(cc3c2N)CCCCCC4)cc1OC	-3%	.	.	?	?

Screens as filed in PubChem.
